This assay can be described thus: NIH3T3 cell viability loss – plate reader, cherry-pick, two tests, cytotoxicity control, dose response (AID 651900). The note with it: activity: test 2 concentration series, at 26 µM.

The structures appear in SMILES notation. Some of the results follow. Activity calls are given as the source filed them. No rule for the calls is given here.

Our source for the activity and outcome values is PubChem BioAssay AID651900 (Broad Institute, 2012).

Take `CC(=O)CSc1nnc(CSc2ncccn2)n1C1CCCCC1`: the activity amounted to 1.8% and the outcome is “inactive”. For `CC(=O)c1ccc(N2CCN(C(=O)c3ccc4nc[nH]c4c3)CC2)cc1` the same measures were -0.738% and “inactive”. As to `C=C(C)CSc1nc(N)c2c3c(sc2n1)CCC3`, the activity was found to be 4.68% and the outcome was “inactive”. `CCC(CO)Oc1cc(NC(=O)c2cccc(F)c2)c2ncn(C(C)C)c2c1` (configuration not stated): the outcome was “inactive”. The same measure, in the same setting: to `O=C(c1ccncc1)N1CC[C@@H]2[C@H]1c1cc(Br)ccc1N[C@@H]2CO` belongs “inactive”. As for `Cc1nc(=O)c(-c2ccccc2)c(C)n1-c1ccc(Br)cc1`, the activity was -4.55% and the outcome is “inactive”.

On to `C=CCn1c(SCc2c(C(=O)OC)sc(N)c2C(=O)OC)nnc1-c1ccc(Cl)cc1`, for which the activity was -11.5% and the outcome was “inactive”.
